PubChem BioAssay (NCI)
Compounds without any hit were thinned out: in the full panel of roughly 83,000, 20% have a hit.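 The test compound was applied at a single concentration to cells in 96-well plates for 48 hours, and percent growth was recorded.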 Unmarked numbers belong to inactive results. Calls of active or inactive are those of the source. How the source made its calls: active means growth percent below 10; inactive means the rest.

Tests used:
Test in all cases: NCI-60 one-dose screen, 48 h (100 = growth as untreated, 0 = no growth, -100 = all killed)
Conditions in all cases: 10 µM unless noted
NCI-H23 lung = tested on: NCI-H23 lung
NCI-H226 lung = tested on: NCI-H226 lung
NCI-H322M lung = tested on: NCI-H322M lung
NCI-H460 lung = tested on: NCI-H460 lung
HOP-92 NSCLC = tested on: HOP-92 NSCLC
NCI-H522 lung = tested on: NCI-H522 lung
A549/ATCC NSCLC = tested on: A549/ATCC NSCLC
786-0 renal = tested on: 786-0 renal
COLO 205 colon = tested on: COLO 205 colon
DU-145 prostate = tested on: DU-145 prostate
K-562 leukemia = tested on: K-562 leukemia
MDA-MB-231 breast = tested on: MDA-MB-231 breast
RXF 393 renal = tested on: RXF 393 renal
SF-268 CNS = tested on: SF-268 CNS
SF-295 CNS = tested on: SF-295 CNS
SF-539 CNS = tested on: SF-539 CNS
M14 melanoma = tested on: M14 melanoma
MALME-3M melanoma = tested on: MALME-3M melanoma
HOP-62 NSCLC = tested on: HOP-62 NSCLC
UACC-257 melanoma = tested on: UACC-257 melanoma

| Compound | growth (NCI-H23 lung) | growth (NCI-H226 lung) | growth (NCI-H322M lung) | growth (NCI-H460 lung) | growth (HOP-92 NSCLC) | growth (NCI-H522 lung) | growth (A549/ATCC NSCLC) | growth (786-0 renal) | growth (COLO 205 colon) | growth (DU-145 prostate) | growth (K-562 leukemia) | growth (MDA-MB-231 breast) | growth (RXF 393 renal) | growth (SF-268 CNS) | growth (SF-295 CNS) | growth (SF-539 CNS) | growth (M14 melanoma) | growth (MALME-3M melanoma) | growth (HOP-62 NSCLC) [%] | growth (UACC-257 melanoma) |
| --- | --- | --- | --- | --- | --- | --- | --- | --- | --- | --- | --- | --- | --- | --- | --- | --- | --- | --- | --- | --- |
| C=C1[C@@H](O)C[C@H]2C(C)(C)C[C@H](Cl)C[C@]2(C)[C@H]1C[C@H](O)[C@H]1CC(=O)NC1=O | -36.2% (active) | -25.8% (active) | -8.41% (active) | -11.5% (active) | -13.5% (active) | -36.8% (active) | -14.1% (active) | -33.2% (active) | -62.5% (active) | -29.1% (active) | 1.91% (active) | -31% (active) | -63.2% (active) | -20.8% (active) | -29.2% (active) | -35.4% (active) | -75.5% (active) |  |  |  |
| COc1cc(C2CC(c3ccc(Cl)cc3)=NN2c2ccc(Cl)cc2)cc(OC)c1OC (stereo not drawn) | 97.4% | 88.4% | 91.1% | 97.1% | 57.7% | 88.9% | 93.9% | 98.8% | 91.4% | 106% | 93.8% | 79.8% | 89.6% | 90.6% | 95.3% | 93.9% | 90.3% | 92% |  |  |
| Nc1cc2c(cc1Br)-c1c(C(=O)O)cccc1C2O (stereo not drawn) | 87.2% | 100% | 107% | 99.4% |  | 96.5% | 91.7% | 98.8% | 96.3% | 110% |  | 98.3% |  | 115% | 118% | 98.6% | 98.9% | 98.2% | 95.9 |  |
| CCCC(=O)OCC1OC(n2cnc3c(=S)nc(N)[nH]c32)C(OC(=O)CCC)C1OC(=O)CCC (stereo not drawn) | 28.9% | 33.3% | 55.5% | 34.8% |  | -5.66% (active) | 92.4% | 21.5% | 79.2% | 27.3% |  | 38.9% |  | 38.8% | 19.8% | 26.7% | 13.9% | 29.9% | 23.1 |  |
| COc1c(OCCCN2CCOCC2)ccc2c3n(c(=NC(=O)c4cnc(N)nc4)nc12)CCN3 | 20.6% | 23.7% | -12.6% (active) | 9.88% (active) | -14.6% (active) | 9.59% (active) | -5.58% (active) | -4.92% (active) | -18.6% (active) | 21.8% | 21.8% | 17.1% | -40.7% (active) | 24.6% | -15.4% (active) | -51.5% (active) | 10.4% | -21.2% (active) |  | -13.8% (active) |
| CC(=O)c1cnc2ccc(-c3cc(Cl)c(O)c(Cl)c3)nc2c1NC1CCC(CN(C)C)CC1 (stereo not drawn) | -54.3% [2.5 µM] (active) | -16.3% [2.5 µM] (active) | -37.7% [2.5 µM] (active) | -51.8% [2.5 µM] (active) | -20.3% [2.5 µM] (active) | -75.5% [2.5 µM] (active) | -8.85% [2.5 µM] (active) | -48.3% [2.5 µM] (active) | -94.2% [2.5 µM] (active) | -5.67% [2.5 µM] (active) | 6.35% [2.5 µM] (active) | -7.07% [2.5 µM] (active) | -75.1% [2.5 µM] (active) | -24.1% [2.5 µM] (active) | -19.2% [2.5 µM] (active) | -89% [2.5 µM] (active) | -58.4% [2.5 µM] (active) | -75.7% [2.5 µM] (active) |  | -26.4% [2.5 µM] (active) |
| CCc1cc2c(c3ccc(C(=O)CBr)cc13)CCCC2 | 89.1% | 92.2% | 77.5% | 109% | 109% | 88.3% | 93% | 99.7% | 102% | 107% | 86.4% | 99.8% |  | 92.2% | 105% | 98.3% | 107% | 95.9% |  |  |
| CO[C@H]1C[C@@H]2CC[C@@H](C)[C@@](O)(O2)C(=O)C(=O)N2CCCC[C@H]2C(=O)O[C@H]([C@H](C)C[C@@H]2CC[C@@H](OP(C)(C)=O)[C@H](OC)C2)CC(=O)[C@H](C)/C=C(\C)[C@@H](O)[C@@H](OC)C(=O)[C@H](C)C[C@H](C)\C=C/C=C/C=C/1C | 57.5% | 40.9% | 54.5% | 40.4% | 36.2% | 31.8% | 34.6% | 53.3% | 52.6% | 46% | 48.4% | 71.7% | 18.9% | 62.9% | 23.5% | 41.8% | 66.4% | 40.4% |  | 30.7% |
| CC1(O)CCC(Nc2cc(-c3ccc(C(F)(F)F)cc3)c(C#N)c3nc4ccccc4n23)CC1 (stereo not drawn) | 81.9% | 71% | 89.9% | 68.7% | 52.5% | 63.2% | 56% | 70.7% | 61% | 67.8% | 73.1% | 50.4% | 53.2% | 64.5% | 51.9% | 63.4% | 91.2% |  |  |  |
